Test results published in PubChem BioAssay (NCI).
The panel holds about 79,000 compounds, 15% with a hit somewhere; the sample as a whole holds those more often. Rule as the data show it: active = growth inhibition above about 70%; inactive = the rest.

How the values were obtained:
[1] = NCI Yeast Anticancer Drug Screen. Data for the rad50 strain (AID 155);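 also: 0% = growth of vehicle-only cultures of the same strain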; settings: S. cerevisiae rad50 strain growth inhibition; at 50.0 µM; active compounds read high
Summary of the method: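 Relative growth inhibition (compound vs vehicle) was measured in yeast with a defined repair-gene alteration.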

[2] = NCI Yeast Anticancer Drug Screen. Data for the mec2-1 strain (AID 157); settings: S. cerevisiae mec2-1 strain, at 50.0 µM, active compounds read high
Summary of the method: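 Test agents were screened against the mec2-1 yeast strain, with defined DNA repair or cell cycle alteration. Growth was scored as inhibition against vehicle-only controls.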

[3] = NCI Yeast Anticancer Drug Screen. Data for the sgs1 mgt1 strain (AID 161);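 also: 0% = growth of cultures given vehicle only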; settings: S. cerevisiae sgs1 mgt1 strain, at 50.0 µM, active compounds read high
Summary of the method: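 Read-out: growth inhibition vs vehicle controls. Cells: mutant yeast strain deficient in DNA damage repair.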

[4] = NCI Yeast Anticancer Drug Screen. Data for the cln2 rad14 strain (AID 165);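 also: 0% = growth equal to vehicle treated cultures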; settings: S. cerevisiae cln2 rad14 strain, at 50.0 µM, active compounds read high
Summary of the method: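 Growth of compound-exposed yeast (cln2 rad14 genotype) measured and expressed as inhibition relative to vehicle.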

[5] = NCI Yeast Anticancer Drug Screen. Data for the bub3 strain (AID 167); settings: S. cerevisiae bub3 mutant strain, at 50.0 µM, active compounds read high
Summary of the method: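 Screening used yeast with an engineered genetic alteration affecting cell cycle control. Compound-exposed cultures were compared with vehicle cultures, and reduced growth was taken as inhibition.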

[6] = NCI Yeast Anticancer Drug Screen. Data for the mlh1 rad18 strain (AID 175); settings: S. cerevisiae mlh1 rad18 strain growth inhibition; at 50.0 µM; active compounds read high
Summary of the method: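 In this whole-cell yeast screen, a strain with altered DNA damage repair is challenged with compound, and its growth is measured against matched vehicle-treated controls.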

Measured: growth inhibition

CC(C)N(C(=O)c1ccccc1)C(C)C
inactive: [1] 20.2% | [2] 26.2% | [3] 29.4% | [4] -20.1% | [5] -7.35% | [6] 2.35%

O=Cc1ccc(F)cc1
inactive: [1] -7.9% | [2] -23.6% | [3] -4.1% | [4] -13.1% | [5] -10.6% | [6] -17.4%

CCC(/C=C\C(C)=O)CC
inactive: [1] -28.3% | [2] -25.2% | [3] -27.6% | [4] 5.35% | [5] -10.6% | [6] -12.8%

CC1(C)C2CCC1(C)C1(C2)OCCS1 (stereo unspecified)
inactive: [1] 24.8% | [2] -5.25% | [3] 1% | [4] 11.2% | [5] 1.05% | [6] -7.65%

COC(C(=O)C(O)C(C)O)C1Cc2cc3cc(OC4CC(OC5CC(O)C(O)C(C)O5)C(O)C(C)O4)c(C)c(O)c3c(O)c2C(=O)C1OC1CC(OC2CC(O)C(OC3CC(C)(O)C(O)C(C)O3)C(C)O2)C(O)C(C)O1 (stereo unspecified)
inactive: [1] -6.6% | [2] -23.4% | [3] -12.5% | [4] 6.95% | [5] -11.2% | [6] 11.8%

Cc1ccnc(Nc2nc3ccccc3[nH]2)n1
inactive: [1] 7.1% | [2] -10.9% | [3] 4.5% | [4] 14.1% | [5] 8.6% | [6] 8.85%

C/C(Cc1ccccc1)=N\O
inactive: [1] 3.75% | [2] 3.1% | [3] -20.6% | [4] 19.8% | [5] -7.95% | [6] 7.25%

O=C(c1ccccc1O)N1CCCC1
inactive: [1] 19.6% | [2] 7.15% | [3] 19.9% | [4] 14.8% | [5] 2.15% | [6] 10.8%

Oc1ccc(CCC2CCNc3ccccc32)cc1 (stereo unspecified)
inactive: [1] 0.35% | [2] -1.85% | [3] -14.2% | [4] -11.7% | [5] -3.95% | [6] -3.9%

O=C(O)Cc1cccc2ccccc12
inactive: [1] 19.2% | [2] -7.55% | [3] 2.65% | [4] 0.05% | [5] -9.65% | [6] -0.55%

Cc1nc(C)c(C(=O)O)cc1C(=O)O
inactive: [1] -8.9% | [2] -17.8% | [3] 9.15% | [4] 2.85% | [5] 21.4% | [6] 4%

O=C1Nc2ccccc2/C1=C\c1ccccc1O
inactive: [1] 25.2% | [2] -1.75% | [3] 12.2% | [4] 6.8% | [5] 17.4% | [6] 23.4%

NC(=S)N/N=C/c1ccc(Cl)cc1
inactive: [1] 47.5% | [2] 23.8% | [3] 41.5% | [4] 13.4% | [5] 22.9% | [6] 46.9%

O=C(O)c1ccccc1Cc1ccc2c(c1)CCCC2
inactive: [1] 17.4% | [2] 12.2% | [3] -4.6% | [5] 25.7%

COc1ccc(C2CCCCC2=O)cc1 (stereo unspecified)
inactive: [1] -17.2% | [2] -48.9% | [3] -11.8% | [4] 5.3% | [5] -34.2% | [6] -11.8%

N#C/C(=C\c1ccc(C#N)cc1)C(=O)c1ccccc1
inactive: [1] 10.5% | [2] 0.95% | [3] 16.4% | [4] 19% | [5] 9.95% | [6] 18.9%

CC(C)c1ccc(C(=O)OCCCl)cc1
inactive: [1] 29.7% | [2] 9% | [3] 6.6% | [4] -3.05% | [5] -4.2% | [6] 23.8%

S=C=Nc1ccc2ccccc2c1
inactive: [1] 15.3% | [2] -12.4% | [3] -5.9% | [4] 10.6% | [5] 2.35% | [6] 21.1%

CC(C)c1ccccc1NC(=O)N1CCC(C(C)C)CC1
inactive: [1] -20.8% | [2] -42.6% | [3] -29.8% | [4] -22.6% | [5] -7% | [6] -12.7%

CC(O)C(F)(F)C(F)(F)C(F)(F)F (stereo unspecified)
inactive: [1] 7.8% | [2] -16.6% | [3] 19.9% | [4] -2.1% | [5] -2.7% | [6] 20.8%

CC1CCC(C(C)(C)[N+](C)(C)C)CC1 (stereo unspecified)
inactive: [1] 40.2% | [2] 17.6% | [3] 23.9% | [4] 10.6% | [5] 47.2% | [6] 36.4%

COCC(N)=O
inactive: [1] 31.2% | [2] -17.9% | [3] 15.2% | [4] -5.1% | [5] 5.2% | [6] 13.8%

CN(CCCN(C)CCC1CCCCC1)CCC1CCCCC1
inactive: [1] 11.2% | [2] -1.05% | [3] 0.1% | [4] 54.8% | [5] 2.15% | [6] 7.7%

C1CCc2onc(-c3noc4c3CCCCC4)c2CC1
inactive: [1] -9.45% | [2] -15.8% | [3] -19.1% | [4] -1.1% | [5] -21.4% | [6] 2.8%

CCCCNc1ccc(-c2ccc(NCCCC)cc2)cc1
inactive: [1] 31.9% | [2] 4.3% | [3] -3.8% | [4] -36.1% | [5] -5.3% | [6] 59.5%

CCC(=O)Oc1c(C)cc(O)c2ccccc12
inactive: [1] 8.95% | [2] -49.6% | [3] 18.7% | [4] 52.9% | [5] 35.2% | [6] 27.7%

CCOC(=O)/C(O)=C(\C=N\C(=S)Nc1ccc(Cl)c(Cl)c1)C(=O)OCC
inactive: [1] 43.6% | [2] 11.2% | [3] 38.5% | [4] 6.65% | [5] 49.5% | [6] 50.6%

CC(C)C(=O)OCCOc1ccc(C(C)(C)C)cc1
inactive: [1] 6.35% | [2] 3.1% | [3] 6.9% | [4] -5.2% | [5] 15% | [6] 13.7%

Nc1ncnc(Nc2ccc(C(F)(F)F)cc2)n1
inactive: [1] 44% | [2] 8.35% | [3] 1.35% | [5] 25.6%

O=C(O)c1c[nH]c2ccccc2c1=O
inactive: [1] 4.95% | [2] -8.15% | [3] 5.7% | [4] -21.5% | [5] 1.65% | [6] 1.65%

Cc1cccnc1NC1OC(=O)c2ccccc21 (stereo unspecified)
inactive: [1] -22.1% | [2] -4.4% | [3] -16.6% | [4] 2.05% | [5] -9.25% | [6] -9.65%

S=c1nc(-c2ccccn2)c(-c2ccccn2)n[nH]1
inactive: [1] -11% | [2] -9.05% | [3] -1.2% | [4] 11% | [5] -21.8% | [6] -53.7%

O=C(O)Cc1ccc(Cl)cc1
inactive: [1] 22.2% | [2] -15.3% | [3] 29% | [4] 3.65% | [5] -25.2% | [6] 0%

Cn1c(=O)c2[nH]c(CCCCC(=O)O)nc2n(C)c1=O
inactive: [1] -7.8% | [2] -13.2% | [3] -34.1% | [4] -20.9% | [5] -39.4% | [6] 4.2%

CCOC(=O)CSCCC#N
inactive: [1] 2.85% | [2] 2.35% | [3] -5.05% | [4] -7.9% | [5] 1.75% | [6] 0.65%

COc1ccc(Br)c2c1C(=O)CC2
inactive: [1] 43.6% | [2] 23.4% | [3] 29.4% | [4] 28.4% | [5] 5.45% | [6] 32.9%

CCCCCCCCCCCCCC/C=C\C(CC(=O)O)C(=O)O (stereo unspecified)
inactive: [1] 4.6% | [2] -15.5% | [3] 6.1% | [4] -32.6% | [5] -28.4% | [6] -19.2%

CCOC(=O)Nc1nccs1
inactive: [1] -13.7% | [2] 7.9% | [3] -5.3% | [4] -37% | [5] -2.6% | [6] -4.6%

COc1cc(OC)c2cc(C(=O)c3ccc(C#N)cc3)c(=O)oc2c1
inactive: [1] 17% | [2] -12.1% | [3] 25.1% | [4] 31% | [5] 35.1% | [6] 32.2%

O=[N+]([O-])c1ccc2[nH]c(=S)n(/C=C(/c3ccc(Cl)cc3Cl)S(=O)(=O)Cc3ccc(Cl)cc3Cl)c2c1
inactive: [1] -5.05% | [2] -13.8% | [3] 16.1% | [4] 23.9% | [5] -3% | [6] -13.1%
